More than one record can exist for a structure, and the calls need not agree. The source made the active and inactive calls. How the source made its calls: active means hit-call score of the fitted dose curve at least 0.9, where 1 is the maximum; inactive means score below 0.9.
These compounds were tested against Transcriptional activator Myb (Homo sapiens) (UniProt P10242) (assay: ATG_Myb_CIS: Attagene CIS-FACTORIAL HepG2 Assay for human Myeloblastosis (Myb) Proto-Oncogene Transcription Factor (AID 2282986)). Settings: HepG2 Attagene CIS-FACTORIAL Myb reporter transcription; actives raise or lower the signal.
Chain of Transcriptional activator Myb (Homo sapiens) (P10242 whole entry, looked up): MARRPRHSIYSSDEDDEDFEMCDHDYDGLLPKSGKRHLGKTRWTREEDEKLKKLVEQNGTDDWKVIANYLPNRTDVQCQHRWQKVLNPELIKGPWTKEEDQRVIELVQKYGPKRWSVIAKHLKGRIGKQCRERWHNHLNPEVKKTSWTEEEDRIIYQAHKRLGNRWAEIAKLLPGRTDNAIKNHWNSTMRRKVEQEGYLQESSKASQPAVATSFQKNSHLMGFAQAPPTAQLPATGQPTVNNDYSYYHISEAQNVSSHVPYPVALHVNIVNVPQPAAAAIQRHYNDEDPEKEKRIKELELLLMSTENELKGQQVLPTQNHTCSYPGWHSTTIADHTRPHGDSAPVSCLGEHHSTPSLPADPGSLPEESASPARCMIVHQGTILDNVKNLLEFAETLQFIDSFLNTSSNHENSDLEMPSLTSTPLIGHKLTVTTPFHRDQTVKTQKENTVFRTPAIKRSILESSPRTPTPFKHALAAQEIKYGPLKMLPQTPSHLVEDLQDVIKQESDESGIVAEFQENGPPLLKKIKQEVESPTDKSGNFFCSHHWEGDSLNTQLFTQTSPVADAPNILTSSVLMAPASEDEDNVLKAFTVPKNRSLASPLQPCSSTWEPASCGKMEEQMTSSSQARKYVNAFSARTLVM
Experimental: ATG_CIS is a cell-based, multiplexed-readout assay that uses HepG2, a human liver cell line, with measurements taken at 24 hours after chemical dosing in a 24-well plate.ATG_Myb_CIS is one of 52 assay component(s) measured or calculated from the ATG_CIS assay. It is designed to make measurements of mRNA induction, a form of inducible reporter, as detected with fluorescence intensity signals by Reverse transcription polymerase chain reaction (RT-PCR) and Capillary electrophoresis technology.Data from the assay component ATG_Myb_CIS was analyzed into 1 assay endpoint. This assay endpoint, ATG_Myb_CIS, was analyzed with bidirectional fitting relative to DMSO as the negative control and baseline of activity. Using a type of inducible reporter, measures of mRNA for gain or loss-of-signal activity can be used to understand the reporter gene at the transcription factor-level as they relate to the gene MYB. Furthermore, this assay endpoint can be referred to as a primary readout, because this assay has produced multiple assay endpoints where this one serves a reporter gene function. To generalize the intended target to other relatable targets, this assay endpoint is annotated to the dna binding intended target family, where the subfamily is MYB proteins.
Human liver HepG2 cells are transiently transfected with multiple reporter transcription units (MRTUs) in 6-well plates using FuGene 6 reagent (Roche; 3 ml FuGene/1 mg DNA). The MRTU constructs are regulated by a cis-regulating element (promoter). […] A major difference between the CIS and TRANS system is that in CIS activities of endogenous TFs are measured, whereas the TRANS assay evaluates changes in activities of exogenous, chimeric NR-Gal4 proteins. […] At the end of 24 hour incubation, total RNA was isolated using TriZol reagent (Invitrogen). The isolated RNA is then reverse-transcribed using oligo(dT) primer and Mo-MLV reverse transcriptase (Invitrogen) with DNAse I (Ambion) treatment for 30 min. The one-tenth of the produced cDNA was amplified by PCR using Taq DNA polymerase (Invitrogen) and two reporter sequence-specific primers. The PCR products were fluorescently labeled by primer extension with 6-arboxyfluorescein (6-FAM) 5'-labeled reporter sequence-specific primer (2 min at 95 C, 20 s at 68 C and 10 min at 72 C) and these products were digested with 5U of HpaI (New England Biolabs) for 2h at 37 C. The fragments were purified using Qiaquick PCR columns (Qiagen), analyzed on an ABI 3130xL genetic analyzer (Applied Biosystems) with peak positions identified by using a set of X-rhodamine (ROX)-labeled MapMarker1000 molecular weight standards (BioVentures). The raw capillary electrophoresis data was processed using Attagraph software (Attagene).

SMILES	outcome	AC50
OCCCC(F)(F)C(F)(F)C(F)(F)F	inactive	
CCCCCCOC(=O)c1ccccc1	inactive	
COC(OC(C)=O)c1ccccc1 (stereo not given)	inactive	
CC/C=C\CCOC(C)=O	inactive	
N=C(N)C(F)(F)C(F)(F)C(F)(F)C(F)(F)C(F)(F)C(F)(F)C(F)(F)F	inactive	
Cc1cc(C)cc(O)c1	inactive	
CC(C)OC(=O)c1ccccc1C(=O)OC(C)C	inactive	
O[Si](c1ccccc1)(c1ccccc1)c1ccccc1	inactive	
O=S(=O)(OCCOC(F)(F)F)C(F)(F)F	inactive	
Nc1ccc(Oc2cccc(Oc3ccc(N)cc3)c2)cc1		108 µM (active)
C=CC(=O)OCC(F)(F)C(F)(F)C(F)(F)C(F)(F)C(F)(F)C(F)(F)C(F)(F)F	inactive	
CC(Cc1ccc(O)c(O)c1)C(C)Cc1ccc(O)c(O)c1 (stereo not given)	inactive	
FC(F)(F)C(F)(F)CNCC(F)(F)C(F)(F)F	inactive	
O=C(O)C(F)(F)C(F)(F)C(F)(F)C(F)(F)C(F)(F)C(F)(F)C(F)(F)C(F)(F)C(F)(F)C(F)(F)C(F)(F)C(F)(F)F	inactive	
Nc1ccc([N+](=O)[O-])cc1O	inactive	
O=C(O)C(F)(OC(F)(F)C(F)(OC(F)(F)C(F)(OC(F)(F)C(F)(F)C(F)(F)F)C(F)(F)F)C(F)(F)F)C(F)(F)F (stereo not given)	inactive	
FC(F)(F)C(F)(F)C(F)(F)C(F)(F)C(F)(F)C(F)(F)C(F)(F)C(F)(F)F	inactive	
Oc1ccc(Nc2ccccc2)cc1	inactive	
CC(C)(C)c1ccc(OC2CCCCC2O)cc1 (stereo not given)	inactive	
CCCCCC=O	inactive	

SMILES	outcome	AC50
O=S(=O)(OCC(F)F)C(F)(F)F	inactive	
O=C(O)C(F)(F)C(F)(F)C(F)(F)C(F)(F)F	inactive	
O=C(O)C=C(C(F)(F)F)C(F)(F)F	inactive	
CC(=O)Nc1ccc(N=Nc2cc(C)ccc2O)cc1	inactive	
CCO[Si](CCC(F)(F)C(F)(F)C(F)(F)C(F)(F)C(F)(F)C(F)(F)F)(OCC)OCC	inactive	
CC(C)c1ccccc1N	inactive	
O=C(O)C(F)(F)C(F)(F)C(F)(F)C(F)(F)C(F)(F)C(F)(F)C(F)(F)C(F)(F)C(F)(F)C(F)F	inactive	
O=C(O)C(F)(OC(F)(F)C(F)(OC(F)(F)C(F)(F)C(F)(F)F)C(F)(F)F)C(F)(F)F (stereo not given)	inactive	
O=S(=O)(O)c1ccc2ccccc2c1	inactive	
c1ccc(-c2ccccc2-c2ccccc2)cc1	inactive	
Nc1ccc(S(=O)(=O)Nc2nccs2)cc1	inactive	
C=C(C)C(=O)OCC(F)(F)C(F)(F)C(F)(F)F	inactive	
O=S(=O)(O)C(F)(F)C(F)(F)C(F)(F)C(F)(F)C(F)(F)C(F)(F)C(F)(F)F	inactive	160 µM (active)
CCCCCCCCCCCCCCCC[N+](C)(C)Cc1ccccc1	inactive	
CCCCC(CC)COP(=O)(O)OCC(CC)CCCC (stereo not given)	inactive	
FC(F)(F)C(F)(F)C(F)(F)C(F)(F)C(F)(F)C(F)(F)CCS	inactive	
O=C(O)C(F)(F)C(F)(F)C(F)(F)C(F)(F)C(F)(F)C(F)(F)C(F)(F)C(F)(F)C(F)(F)C(F)(F)C(F)(F)C(F)(F)C(F)(F)F	inactive	
OCC(F)(F)C(F)(F)C(F)(F)F	inactive	
CCN(CC)c1ccc2c(C)cc(=O)oc2c1	inactive	

From PubChem BioAssay (EPA / NIEHS)
